Records with an inconclusive call do not appear. Where a call stands in place of a potency, no number is given. The source made the active and inactive calls. Calls come from the whole dose curve.

The assay can be described thus: Primary qHTS for inhibitors of MERS-S pseudo-typed particle cell entry (AID 1479149). Note: nearly all actives have a fitted effect of over 60% in size. As to conditions: MERS-S pseudotyped particle entry, luciferase; series mostly up to 57.1 µM.
As for `CCOc1cc(OCC)c(C(=O)CCC(=O)O)cc1OCC`, the Potency entry was “inactive”.

Regarding `COc1ccc(C(=O)c2ccccc2)c(O)c1`, the Potency entry was “inactive”.

For `C[C@]12CC[C@H]3[C@@H](CCC4=CC(=O)CC[C@@H]43)[C@@H]1CC[C@@H]2OC(=O)CCc1ccco1`, the Potency result was “inactive”.

Consider `Cn1c(=O)c2[nH]c(Br)nc2n(C)c1=O`, for which the Potency result was “inactive”.

As for `CC1(C)O[C@@H]2C[C@H]3[C@@H]4CCC5=CC(=O)C=C[C@]5(C)[C@@]4(F)[C@@H](O)C[C@]3(C)[C@]2(C(=O)CO)O1`, the Potency result was “inactive”.

For the compound `COc1c2occc2cc2ccc(=O)oc12`, the Potency entry was “inactive”.

As to `CC(CC(C#N)(c1ccccc1)C(C)C)N(C)C` (configuration not stated), the Potency result was “inactive”.

As to `NCC(=O)CCC(=O)O`, the Potency result is “inactive”.

For `CCCCCCCCCCCCSCCOCCO`, the Potency entry is “inactive”.

On to `c1ccc(-c2nc[nH]c2-c2ccccc2)cc1`, for which the Potency entry was “inactive”.

Take `O=C(O)c1ccccc1S`: the Potency entry was “inactive”.

On to `O=P(O)(O)C(O)(Cn1ccnc1)P(=O)(O)O`, for which the Potency result was “inactive”.

Take `CC(O)(P(=O)(O)O)P(=O)(O)O`: the Potency entry was “inactive”.

`Cc1cc(C)c(NC(=O)CN(CC(=O)O)CC(=O)O)c(C)c1Br`: the Potency entry was “inactive”.

On to `Cc1ccc(C(C)C)c(O)c1`, for which the Potency entry was “inactive”.

For `S=P(N1CC1)(N1CC1)N1CC1`, the activity change, negative = inhibition was 3.72% [at 0.573 µM] (inactive).

In the case of `O=c1[nH]c(=O)n([C@H]2CCCO2)cc1F`, the Potency entry was “inactive”.

With `C=CCc1ccc(O)c(OC)c1`, the Potency result was “inactive”.

As for `COC(=O)c1cccnc1`, the Potency entry is “inactive”.

In the case of `Cc1cc(NS(=O)(=O)c2ccc(N)cc2)nc(C)n1`, the Potency result was “inactive”.

Regarding `CC1CC(OC(=O)c2ccccc2O)CC(C)(C)C1` (configuration not stated), the Potency result was “inactive”.

With `C[C@](O)(CS(=O)(=O)c1ccc(F)cc1)C(=O)Nc1ccc(C#N)c(C(F)(F)F)c1`, the Potency entry was “inactive”.

Consider `Clc1ccc2nsnc2c1NC1=NCCN1`, for which the Potency entry was “inactive”.

As for `O=C(CCOCCOCCOCCOCCC(=O)Nc1c(I)cc(I)c(C(=O)O)c1I)Nc1c(I)cc(I)c(C(=O)O)c1I`, the Potency entry is “inactive”.

For `Cc1ccc(C(=O)c2ccc(CC(=O)O)n2C)cc1`, the Potency entry is “inactive”.

Consider `O=c1oc2ccccc2c(O)c1Cc1c(O)c2ccccc2oc1=O`, for which the Potency entry is “inactive”.

As for `CN1C(CSCC(F)(F)F)Nc2cc(Cl)c(S(N)(=O)=O)cc2S1(=O)=O` (configuration not stated), the Potency result is “inactive”.

For `CC(C)c1ccc2oc3nc(N)c(C(=O)O)cc3c(=O)c2c1`, the Potency entry is “inactive”.

In the case of `NCCCCCC(=O)O`, the Potency result is “inactive”.

In the case of `CC(=O)OCC1=C(C(=O)O)N2C(=O)[C@@H](NC(=O)Cc3cccs3)[C@H]2SC1`, the Potency entry was “inactive”.

For the compound `COc1ccc(NS(=O)(=O)c2ccc(N)cc2)nn1`, the Potency result is “inactive”.

Take `CCO[C@H](Cc1ccc(OCCc2ccc(OS(C)(=O)=O)cc2)cc1)C(=O)O`: the Potency entry was “inactive”.

These data come from PubChem BioAssay (NCATS).
